# A selection: hits, their analogues and other compounds. The true share with any hit is near 2.5%.
# V-ATPase pH – regulators of yeast V-ATPase proton pumping, primary screen, pHLuorin cytosolic pH fluorescence; response, % at 10 µM; actives 0.37% (n = 350,000); AID 504577, 2011; S. cerevisiae; in the data active = response mostly above about 7.3%, no sharp cut-off; inactive = mostly below about 5.4%; also: actives read high
# AI-2 QS modul – Vibrio harveyi AI-2 quorum sensing modulators, primary screen, JMH597 strain, luminescence/OD600 ratio; Vibrio harveyi JMH597 AI-2 luminescence/OD600 ratio, 9 h; stronger effect = lower value; strain lacks LuxN and CqsS sensors; 0 = neutral-control median; activity change, % at 7.5 µM; actives 0.4% (n = 300,000); AID 2094, 2009; in the data active = activity change below about -75%, passing the limit was not always enough;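 also: luminescence divided by OD600 gain over 9 h not by final OD600 alone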
# ATG4B inhibitor – ATG4B protease inhibitors, primary screen, biochemical, fluorescence, uHTS | Cysteine protease ATG4B (Homo sapiens), Q9Y4P1 | actives 0.51% (n = 340,000) | ATG4B cleavage of LC3-PLA2, NBD-HPC fluorescence, 1 h | inhibition, % at 8.33 µM; in the data active = inhibition above about 40%
# Target sequence (Q9Y4P1 whole entry, looked up): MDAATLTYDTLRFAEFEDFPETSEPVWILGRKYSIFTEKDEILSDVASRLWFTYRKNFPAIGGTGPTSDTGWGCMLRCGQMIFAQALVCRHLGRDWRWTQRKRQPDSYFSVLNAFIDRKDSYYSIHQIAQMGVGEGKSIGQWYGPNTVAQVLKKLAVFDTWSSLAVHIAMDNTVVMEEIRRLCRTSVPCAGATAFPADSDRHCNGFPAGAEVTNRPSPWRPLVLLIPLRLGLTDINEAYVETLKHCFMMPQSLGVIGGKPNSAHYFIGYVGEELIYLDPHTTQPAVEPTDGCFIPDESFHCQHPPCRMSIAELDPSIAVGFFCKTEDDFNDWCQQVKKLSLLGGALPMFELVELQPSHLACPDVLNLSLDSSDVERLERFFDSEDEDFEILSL
# Efflux pump inh – inhibitors of Candida efflux pumps in yeast, primary screen, S. cerevisiae, Nile Red, multiplex. S. cerevisiae Candida pump triplex. inhibition, % at 10 µM. actives 0.44% (n = 330,000). AID 485275, 2010;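 active = plate passing quality check with inhibition over a set limit, or well fluorescence over plate mean plus 4 SD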;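 also: Nile Red retained in pooled yeast measured as flow cytometry median fluorescence; 0% = buffer negative control and 100% = Enniatin B positive control; higher means more Nile Red kept so more efflux inhibition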
# Mot1-301 SUMO – yeast Mot1-301 growth rescue at high temperature, primary screen, SUMOylation pathway inhibitor project, S. cerevisiae, ATP luminescence, 38.5C. growth rescue, % at 18.8 µM. actives 1% (n = 320,000). S. cerevisiae Mot1-301 growth rescue; percent above DMSO median, 100 means doubled;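 active = every valid replicate shows activation above 250% relative to neutral control wells; inactive = the rest, any valid replicate at or below 250%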;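 also: OY570 slx delta 5 strain wells were the positive control but not used for scaling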
# Cmpd fluor yeast – counter-screen for efflux pump inhibitors: compound fluorescence; AID 588517; actives 4% (n = 1,700); S. cerevisiae AD/pABC3, flow cytometry; fluorescence ratio to DMSO, % at 10 µM; shares compounds with Efflux pump inh;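 active = fluorescence ratio to DMSO above its plate's cutoff, the plate mean ratio plus 5 SD, cut at about 210% in these data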;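 also: unstained yeast with no Nile Red so the signal is compound autofluorescence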
# CaMdr1 efflux inh – inhibitors of Candida albicans Mdr1 efflux, confirmation, flow cytometry, singleplex, Cherry Pick1 set | shares compounds with Efflux pump inh | S. cerevisiae AD/CaMDR1, Nile Red efflux | inhibition, % at 10 µM | actives 1% (n = 1,700); in the data active = inhibition above about 26%;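 also: 0% = DMSO vehicle and 100% = reference inhibitor; higher means more Nile Red retained so more efflux inhibition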
# CaCdr2 efflux inh – inhibitors of Candida albicans Cdr2 efflux pump, confirmation, S. cerevisiae AD/CaCDR2, flow cytometry, cherry pick 1, singleplex; shares compounds with Efflux pump inh; Nile Red retention; Nile Red retention ratio vs DMSO, % at 10 µM; actives 4% (n = 1,700); AID 588520, 2011; in the data active = Nile Red retention ratio vs DMSO above about 190%;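 also: higher ratio means more blocking of Cdr2 efflux of the dye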
# CaCdr1 efflux inh – inhibitors of Candida albicans Cdr1 efflux pump, confirmation, S. cerevisiae AD/CaCDR1, flow cytometry, cherry pick 1, singleplex. shares compounds with Efflux pump inh. Nile Red efflux. inhibition, % at 10 µM. actives 1% (n = 1,700). AID 588522, 2011;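 active = inhibition above the screen-wide mean plus twice its standard deviation, cut at about 32% in these data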
# * = called active by the depositor; · = no result shown; + = active, no number.
SMILES,V-ATPase pH,AI-2 QS modul,ATG4B inhibitor,Efflux pump inh,Mot1-301 SUMO,Cmpd fluor yeast,CaMdr1 efflux inh,CaCdr2 efflux inh,CaCdr1 efflux inh
COc1cccc(C(=O)CN(C(=O)c2ccc(Cl)c(Cl)c2)N2C(=O)C3CCCCC3C2=O)c1 (configuration not stated),-7.3,18.8,-4.4,-0.2,-5.9,·,·,·,·
CN(C)c1ccc(/C=C/C=C2/SC(=S)N(c3ccccc3)C2=O)cc1,0.9,16.9,-5.0,2.4*,-1.5,+,0.8,547.4*,0.8
COc1ccc([C@@H]2C[C@H]3[C@@H](CN2S(=O)(=O)c2ccccc2)C(=O)C[C@@H](c2ccccc2F)N3S(=O)(=O)c2ccc(C)cc2)cc1,1.4,·,·,·,·,·,·,·,·
COCOc1ccc(C=O)c(O)c1,0.8,11.1,-21.5,-0.2,14.5,·,·,·,·
CSCCC(NC(=O)c1ccccc1)C(=O)NCCCn1nc(C)cc1C (configuration not stated),1.7,·,-4.5,-0.1,-10.0,·,·,·,·
COc1ccc(C(C)=O)cc1CSc1nc2cc(C(=O)O)ccc2c(=O)n1Cc1ccccc1,-3.5,24.4,5.0,5.8*,-36.8,97.8,-0.2,108.3,0.2
CCOCCCNC(=O)/C(C#N)=C/c1ccc([N+](=O)[O-])o1,16.2,-83.4*,-5.7,0.9*,-9.4,247.4,0.2,129.1,-0.1
O=C(NCc1ccc(F)cc1)c1noc2c1CCCC2,0.2,-29.6,-3.0,0.9*,4.8,83.3,-0.4,95.4,-0.5
Cn1c(=O)c2cc(S(=O)(=O)NCCC(=O)Nc3ccc(Cl)cc3)ccc2n(C)c1=O,10.9,25.2,4.8,-0.6,-12.7,·,·,·,·
CC(=O)Nc1ccc(Oc2ccccc2)cc1,-0.2,-8.4,-6.7,0.0,8.1,·,·,·,·
CC(C)(C)OC(=O)NCCCC1=CC2=CC(=O)C(C)(OC(=O)c3ccc(Cl)nc3)C(=O)C2=CO1 (configuration not stated),·,50.5,·,0.1,5.3,·,·,·,·
CCOC(=O)c1cccc(NC(=O)c2c(NCc3ccccc3)[nH]c(=O)[nH]c2=O)c1,-1.8,7.2,-0.1,0.0,0.8,·,·,·,·
CCc1cc(-c2cnnn2Cc2ccccc2)ccc1-c1cn(CC(C)C)nn1,-0.8,·,·,·,·,·,·,·,·
NC(=O)COc1ccc(=O)n(-c2ccccc2)n1,-0.5,2.9,5.0,0.1,-3.4,·,·,·,·
CC(=O)Nc1ccc(NC(=O)CSc2nnc(-c3cccs3)n2N)cc1,3.1,21.3,7.6,0.0,3.6,·,·,·,·
O=C(NCCCN1CCOCC1)Nc1ccc(Cc2ccc(NC(=O)NCCCN3CCOCC3)cc2)cc1,4.5,3.9,-2.9,6.8*,13.1,97.2,-0.2,101.7,-0.1
O=C(CNC(=O)c1ccc(Br)o1)Nc1ccncc1,-4.4,7.1,11.4,-0.1,-5.0,·,·,·,·
Cc1ccc(OCC(=O)Nc2ccc(NC(=O)c3ccccc3)c(C)c2)cc1,-2.1,39.0,4.4,0.3,13.5,·,·,·,·
COC(=O)c1ccc(OCC(=O)N2CCCc3ccccc32)cc1,-4.2,0.2,2.6,2.8*,53.7,104.6,-0.2,93.5,-0.1
CC1(C)SC2c3ccccc3C(=O)N2[C@@H]1C(=O)O (some centres not stated),5.3,20.5,1.3,0.0,63.1,·,·,·,·
CN1CCN(c2nc(-c3cc4ccccc4o3)cs2)CC1,-0.1,12.4,-4.0,0.3,-2.1,·,·,·,·
COc1ccc(S(=O)(=O)N2CCN(CC(=O)NC3CC3)CC2)cc1,-2.8,-12.3,2.0,0.0,-5.3,·,·,·,·
Oc1[nH]c2ccccc2c1/C=N/N1CCCCC1,1.2,14.5,-2.6,6.7*,393.0,102.2,0.0,98.1,0.0
Cc1cc(=O)oc2cc(OC(C(=O)O)c3ccccc3)ccc12 (configuration not stated),1.9,11.5,8.4,1.1*,3.0,101.4,-0.2,87.3,-0.1
CCOc1ccc(/C=c2\sc3nc(-c4ccco4)nn3c2=O)cc1OCC,-3.5,31.4,-6.4,0.2,-10.3,115.5,0.1,102.9,0.2
SMILES,V-ATPase pH,AI-2 QS modul,ATG4B inhibitor,Efflux pump inh,Mot1-301 SUMO,Cmpd fluor yeast,CaMdr1 efflux inh,CaCdr2 efflux inh,CaCdr1 efflux inh
COc1cc2c(cc1OC)CN(C(=S)Nc1cccc(Cl)c1C)CC2,-1.5,0.3,1.1,0.7*,-7.7,100.3,-0.5,96.3,-0.2
CC(=O)Nc1ccc(S(=O)(=O)N2CCN=C2SCc2ccc(F)cc2)cc1,1.1,13.0,0.8,1.4*,-6.6,88.7,-0.1,91.1,-0.2
CCOC(=O)N1CCN(C(=O)COc2cccc3c2CCN(Cc2ccccc2F)C3=O)CC1,2.9,13.2,-10.8,2.7*,-20.6,112.7,-0.1,106.0,-0.1
CC(C)c1ccc(OCC(=O)NC2CCCC2)cc1,2.8,-24.7,-3.9,9.2*,45.5,113.2,-0.1,110.2,0.0
O=C(NCCc1ccccc1)C1CCN(C(=O)c2ccc([N+](=O)[O-])cc2)CC1,-2.7,-10.1,-8.1,-0.2,1.7,·,·,·,·
Cc1cc(C(F)(F)F)cc(NNC(=O)NC(=O)c2ccc(Cl)cc2)n1,1.6,4.5,-11.1,1.3*,-9.6,102.2,-0.4,106.3,0.1
O=C(Nc1ccc(F)cc1)C1=CC(=O)N2CCN=C2S1,·,-6.0,·,0.1,1.7,·,·,·,·
CC(Oc1ccc([N+](=O)[O-])cc1Cl)C(=O)Nc1ccc(C(N)=O)cc1 (configuration not stated),0.0,22.0,-9.5,2.3*,-5.4,103.4,-0.2,90.9,-0.1
CCCC(=O)Nc1ccc(C(=O)NNC(=O)c2cccs2)cc1,-0.7,22.4,3.6,11.3*,-17.9,88.8,-0.1,96.0,0.0
COC(=O)c1ccc(NC(=O)c2cc[n+](Cc3ccccc3)cc2)cc1,7.5,22.5,-2.1,-0.1,11.2,·,·,·,·
NC(=O)C1=C[C@@H](c2ccccc2)C[C@@H](OCCCCO)O1,3.8,29.9,-1.8,0.0,-1.4,·,·,·,·
Cc1cc(C(=O)COC(=O)c2ccc[nH]c2=O)c(C)n1-c1ccc(F)cc1,5.5,-2.2,-1.8,27.8*,-11.5,115.3,0.1,112.3,0.0
N#Cc1cc([N+](=O)[O-])ccc1NCCc1ccccn1,2.2,3.5,0.4,3.5*,-27.8,116.4,0.1,120.5,-0.1

# Compound activity as filed in PubChem.
